Assay results taken from PubChem BioAssay.
Potency and affinity values are given separately. Inconclusive results are not listed. Active and inactive are the calls of the source. Unless noted, the rule behind the calls is not given here.

Columns and labels:
[1] = inhibitors of PAX8-driven TPO luciferase reporter, dose response, RMG-I cells, cherry-pick (AID 687027;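 active = every replicate test run called active, with the signal dropping as expected and potency within twice the top valid dose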)
[2] = cytotoxicity in PAX8-dependent RMG-1 cells, dose response, cell-based, cherry-pick (AID 687029;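 active = signal drop whose fitted half-maximal concentration is at most twice the top valid dose, in every test run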;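 note: cells exposed to compound for 96 hours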)
[3] = non-specific cell cytotoxicity, dose response, cytotoxicity control for PAX8 inhibitor project, plate reader, dry powder samples (AID 743021)
[4] = cytotoxicity in IOSE-T80 ovarian epithelial cells, dose response, selectivity assay for PAX8 inhibitor project, cell-based, cherry-pick (AID 687032;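 active = fitted half-maximal concentration for viability loss no higher than twice the top valid dose, in every repeat run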;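 note: cells exposed to compound for 96 h before reading; 0% = neutral control wells and -100% = 2 µM mitoxantrone kill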)
[5] = inhibitors of CMV-promoter luciferase reporter, dose response, counter-screen for Pax8 inhibitor project, cell-based, HEK293, luminescence, dry powder (AID 743020;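 active = signal-lowering compounds whose fitted half-maximal concentration is at or below twice the top tested dose in every run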;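 note: HEK293 cells stably expressing the CMV luciferase reporter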)
[6] = IGROV1 ovarian cancer cell cytotoxicity, dose response, PAX8 inhibitor project, plate reader, dry powder samples (AID 743043);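 note: more negative means fewer viable cells or more cytotoxicity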
[7] = NIH:OVCAR-3 ovarian cancer cell cytotoxicity, dose response, PAX8 inhibitor project, plate reader, dry powder samples (AID 743044); conditions: max activity: at 35 µM, hits give low values unless noted
[8] = IOSE-T80 ovarian epithelial cell cytotoxicity, dose response, cytotoxicity control for PAX8 inhibitor project, plate reader, dry powder samples (AID 743045);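 note: 0% = neutral control median and -100% = positive control median; more negative values mean more cell killing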
[9] = cytotoxicity in OVCAR8 ovarian cancer cells, dose response, PAX8 project, cell-based, plate reader, dry powder samples (AID 743197)
[10] = A2780 ovarian cancer cell cytotoxicity, dose response, cytotoxicity control, plate reader, dry powder samples (AID 743046);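 note: 0% = neutral control wells and -100% = cytotoxic reference compound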

Measured: max activity

CC(=O)C1=C(O)C(=O)N(CCc2ccccc2)C1c1ccccc1[N+](=O)[O-] (stereo not drawn)
inactive: [1] | [2] | [3]

O=[N+]([O-])c1cc(-c2nnc(-c3ccccc3)o2)ccc1Oc1ccc(Cl)cc1
inactive: [1] | [2] | [3]

Oc1ccc(F)c2cccnc12
inactive: [1] | [4] | [5] | [3]

Cc1nnc(N/N=C/c2cccc(C(F)(F)F)c2)n1N
inactive: [1] | [2] | [3]

COc1ccc(NC(=O)C[C@H]2C(=O)N(c3ccc(OC)cc3)C[C@@H]2C)cc1
inactive: [1] | [2] | [5] | [3]

C[C@H](CO)N1C[C@H](C)[C@@H](CN(C)C(=O)Nc2ccnc(N3CCOCC3)c2)OCc2cnnn2CCCC1=O
inactive: [1] | [2] | [5] | [3] | [6] | [7] 8.36% [at 0.26 µM, hits give low values] | [8] | [9]

COc1ccc2c(c1)OC/C(=C/c1cccs1)C2=O
inactive: [1] | [2] | [3]

CC(=O)N/C(=C\c1ccccc1)C(=O)OCC(=O)NC1CCCC1
inactive: [1] | [2] | [5] | [3]

Nc1ncn([C@H]2C[C@H](O)[C@@H](CO)O2)c(=O)n1
inactive: [1] | [2] | [5] | [3]

CN(C)CC#Cc1ccc([C@@H]2[C@H](CO)N3CCCCN(C(=O)Nc4ccc(F)cc4)C[C@@H]23)cc1
inactive: [1] | [2] | [5] | [3] | [6] | [7] 29.4% [at 0.26 µM, hits give low values] | [8] | [10] | [9]

Cc1ccc(/C=C/C(=O)N2CCN(c3cccc(C(F)(F)F)c3)CC2)cc1
inactive: [1] | [2] | [3]

O=C(NC1CCCCCC1)C1c2ccccc2C(=O)N1Cc1cccs1 (stereo not drawn)
inactive: [1] | [2] | [5] | [3]

COc1ccc2nc(C)cc(N/N=C/c3cccc(OC)c3O)c2c1
inactive: [2]

Cc1nc(-c2ccc(NC(=O)c3ccco3)cc2)cs1
inactive: [2]

Cc1cc(Nc2ccc3c(c2)OCCO3)c2ccccc2n1
inactive: [1] | [3]

O=C(CCl)N(c1ccccc1)C1CCCCC1
inactive: [2]

CNC[C@H]1Oc2ccc(NC(=O)NC(C)C)cc2CC(=O)N([C@@H](C)CO)C[C@@H]1C
inactive: [1] | [4] | [5] | [3] | [6] | [7] 12.2% [at 2.1 µM, hits give low values] | [8] | [10] | [9]

CN(C[C@H]1N[C@@H](CO)[C@@H]1c1ccc(C2=CCCC2)cc1)C(=O)c1cccc(F)c1
inactive: [2]

CC(=O)/C=C/n1c(=S)oc2ccccc21
inactive: [2]
